Data: the supplement of paper PMC10849652
About 7,900 targets were measured; listed, in parts, are those with a hit and a random draw of the rest. About 0.6% of all pairs of compound and target were hits. A number with no mark means an inactive call.

Assays:
Assay in all cases: log2 fold change, soluble protein after heating vs DMSO (PISA); higher = thermal stabilisation; K562 cells, 10 uM, 30 min; active = over 0.2 and 3.5 SD of the protein, either way, in both replicates (recomputed)
[1] = compound: C1COCCN1CCN2C3=CC=CC=C3N=C2NC(=O)C4=CC(=CC=C4)[N+](=O)[O-] [IRAK-1-4 Inhibitor I]
Procedure, shortened: (§1)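 Soluble protein was quantified by TMTpro 16plex LC-MS/MS after channel sums were equalised. It was obtained as the supernatant after 21,000xg for 90 min from pooled aliquots of K562 cells (2×10^6 cells/mL, 10 μM compound, 30 min) heated for 3 min across 48°C-58°C and extracted in PBS with 0.5% NP-40 at 4°C. Thermal stability values are relative to control samples and come from duplicates. They are given as log2 fold changes.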

[2] = compound: C=CC(=O)N1CCC[C@@H](n2nc(-c3ccc(Oc4ccccc4)cc3)c3c(N)ncnc32)C1 [ibrutinib]
Procedure, shortened: as §1

[3] = compound: CC(=O)c1cnc2ccc(-c3cc(Cl)c(O)c(Cl)c3)nc2c1N[C@H]1CC[C@H](CN(C)C)CC1
Procedure, shortened: as §1

[4] = compound: CC(C)(C)Cn1c(N)nc2ccc(-c3[nH]c(C(C)(C)C)nc3-c3ccc(F)cc3)nc21 [ralimetinib]
Procedure, shortened: as §1

[5] = compound: CC(C)(O)CC(=O)NCCn1ccc2ncnc(Nc3ccc(Oc4cccc(C(F)(F)F)c4)c(Cl)c3)c21
Procedure, shortened: as §1

[6] = compound: CC(C)C1=C2N=C(C=C(N2N=C1)NCC3=CC=CC=C3)NCCCCCCN
Procedure, shortened: as §1

[7] = compound: CC(C)C[C@@H](C=O)NC(=O)[C@H](CC(C)C)NC(=O)[C@H](CC(C)C)NC(=O)OCc1ccccc1
Procedure, shortened: as §1

[8] = compound: CC(C)N(C[C@H]1O[C@@H](n2cnc3c(N)ncnc32)[C@H](O)[C@@H]1O)[C@H]1C[C@@H](CCc2nc3cc(C(C)(C)C)ccc3[nH]2)C1 [pinometostat]
Procedure, shortened: as §1

[9] = compound: CC1=C(C(CC(=O)N1)C2=CC=C(C=C2)C(F)(F)F)C(=O)NC3=C(C=C4C(=C3)C=NN4)F
Procedure, shortened: as §1

[10] = compound: CC1=C(C2=C(C=C1)C(=O)C3=CC=CC=C3N2CCCN)C
Procedure, shortened: as §1

UniProt Q96D15, sequence (Q96D15 whole entry, looked up): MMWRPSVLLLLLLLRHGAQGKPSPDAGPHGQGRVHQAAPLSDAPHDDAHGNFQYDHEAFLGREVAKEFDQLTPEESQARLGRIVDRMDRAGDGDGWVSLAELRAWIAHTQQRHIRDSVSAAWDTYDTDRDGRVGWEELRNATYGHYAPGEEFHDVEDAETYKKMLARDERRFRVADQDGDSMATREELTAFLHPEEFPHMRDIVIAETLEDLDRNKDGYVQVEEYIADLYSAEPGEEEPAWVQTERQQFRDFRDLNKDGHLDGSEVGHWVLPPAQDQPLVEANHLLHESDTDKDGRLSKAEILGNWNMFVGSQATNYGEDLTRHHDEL
UniProt Q9NX18, sequence (Q9NX18 whole entry, looked up): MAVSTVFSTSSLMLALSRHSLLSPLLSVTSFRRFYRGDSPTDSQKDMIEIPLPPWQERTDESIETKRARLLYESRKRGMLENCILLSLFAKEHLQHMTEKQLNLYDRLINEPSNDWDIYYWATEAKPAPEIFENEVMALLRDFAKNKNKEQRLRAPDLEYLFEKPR
UniProt Q96ER3, sequence (Q96ER3 whole entry, looked up): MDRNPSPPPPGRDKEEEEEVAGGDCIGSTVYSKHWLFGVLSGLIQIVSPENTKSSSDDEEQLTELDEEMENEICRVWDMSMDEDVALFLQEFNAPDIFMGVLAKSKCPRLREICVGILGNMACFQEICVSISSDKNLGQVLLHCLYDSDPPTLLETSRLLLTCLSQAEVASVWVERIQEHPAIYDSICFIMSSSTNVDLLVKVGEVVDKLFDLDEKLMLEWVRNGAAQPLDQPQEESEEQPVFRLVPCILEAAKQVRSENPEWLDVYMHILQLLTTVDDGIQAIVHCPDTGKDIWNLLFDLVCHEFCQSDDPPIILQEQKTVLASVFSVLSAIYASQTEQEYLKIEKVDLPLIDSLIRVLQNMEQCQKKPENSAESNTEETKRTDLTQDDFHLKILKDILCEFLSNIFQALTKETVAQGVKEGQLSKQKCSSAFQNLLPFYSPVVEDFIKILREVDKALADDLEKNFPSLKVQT
UniProt Q15758, sequence (Q15758 whole entry, looked up): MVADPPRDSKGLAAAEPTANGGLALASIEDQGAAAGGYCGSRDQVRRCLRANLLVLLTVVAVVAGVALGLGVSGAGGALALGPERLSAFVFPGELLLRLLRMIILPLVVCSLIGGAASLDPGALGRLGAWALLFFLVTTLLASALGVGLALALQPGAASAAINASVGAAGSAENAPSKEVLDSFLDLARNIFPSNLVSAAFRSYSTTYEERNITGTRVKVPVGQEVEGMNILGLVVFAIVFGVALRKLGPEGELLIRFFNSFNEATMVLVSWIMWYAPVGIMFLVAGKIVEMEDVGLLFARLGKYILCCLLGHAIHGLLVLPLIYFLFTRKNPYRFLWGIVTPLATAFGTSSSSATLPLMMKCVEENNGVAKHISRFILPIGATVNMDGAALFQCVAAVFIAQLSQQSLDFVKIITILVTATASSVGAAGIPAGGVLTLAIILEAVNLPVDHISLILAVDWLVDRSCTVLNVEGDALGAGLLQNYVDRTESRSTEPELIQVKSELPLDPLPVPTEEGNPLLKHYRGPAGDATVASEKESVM
UniProt Q04206, sequence (Q04206 whole entry, looked up): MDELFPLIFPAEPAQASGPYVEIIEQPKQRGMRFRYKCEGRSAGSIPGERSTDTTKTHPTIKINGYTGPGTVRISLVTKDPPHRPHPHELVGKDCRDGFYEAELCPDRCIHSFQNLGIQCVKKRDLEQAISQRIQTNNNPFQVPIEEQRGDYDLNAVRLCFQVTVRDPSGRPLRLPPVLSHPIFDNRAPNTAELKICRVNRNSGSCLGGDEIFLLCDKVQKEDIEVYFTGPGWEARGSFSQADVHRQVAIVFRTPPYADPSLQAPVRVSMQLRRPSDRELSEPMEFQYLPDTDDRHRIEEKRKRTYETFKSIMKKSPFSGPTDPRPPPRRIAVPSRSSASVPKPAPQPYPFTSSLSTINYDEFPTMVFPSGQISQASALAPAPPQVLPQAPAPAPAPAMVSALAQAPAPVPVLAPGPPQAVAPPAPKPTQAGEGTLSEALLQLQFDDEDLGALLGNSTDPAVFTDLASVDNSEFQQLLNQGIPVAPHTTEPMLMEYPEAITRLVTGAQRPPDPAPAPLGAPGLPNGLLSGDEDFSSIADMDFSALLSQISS
UniProt Q5JTH9, sequence (Q5JTH9 whole entry, looked up): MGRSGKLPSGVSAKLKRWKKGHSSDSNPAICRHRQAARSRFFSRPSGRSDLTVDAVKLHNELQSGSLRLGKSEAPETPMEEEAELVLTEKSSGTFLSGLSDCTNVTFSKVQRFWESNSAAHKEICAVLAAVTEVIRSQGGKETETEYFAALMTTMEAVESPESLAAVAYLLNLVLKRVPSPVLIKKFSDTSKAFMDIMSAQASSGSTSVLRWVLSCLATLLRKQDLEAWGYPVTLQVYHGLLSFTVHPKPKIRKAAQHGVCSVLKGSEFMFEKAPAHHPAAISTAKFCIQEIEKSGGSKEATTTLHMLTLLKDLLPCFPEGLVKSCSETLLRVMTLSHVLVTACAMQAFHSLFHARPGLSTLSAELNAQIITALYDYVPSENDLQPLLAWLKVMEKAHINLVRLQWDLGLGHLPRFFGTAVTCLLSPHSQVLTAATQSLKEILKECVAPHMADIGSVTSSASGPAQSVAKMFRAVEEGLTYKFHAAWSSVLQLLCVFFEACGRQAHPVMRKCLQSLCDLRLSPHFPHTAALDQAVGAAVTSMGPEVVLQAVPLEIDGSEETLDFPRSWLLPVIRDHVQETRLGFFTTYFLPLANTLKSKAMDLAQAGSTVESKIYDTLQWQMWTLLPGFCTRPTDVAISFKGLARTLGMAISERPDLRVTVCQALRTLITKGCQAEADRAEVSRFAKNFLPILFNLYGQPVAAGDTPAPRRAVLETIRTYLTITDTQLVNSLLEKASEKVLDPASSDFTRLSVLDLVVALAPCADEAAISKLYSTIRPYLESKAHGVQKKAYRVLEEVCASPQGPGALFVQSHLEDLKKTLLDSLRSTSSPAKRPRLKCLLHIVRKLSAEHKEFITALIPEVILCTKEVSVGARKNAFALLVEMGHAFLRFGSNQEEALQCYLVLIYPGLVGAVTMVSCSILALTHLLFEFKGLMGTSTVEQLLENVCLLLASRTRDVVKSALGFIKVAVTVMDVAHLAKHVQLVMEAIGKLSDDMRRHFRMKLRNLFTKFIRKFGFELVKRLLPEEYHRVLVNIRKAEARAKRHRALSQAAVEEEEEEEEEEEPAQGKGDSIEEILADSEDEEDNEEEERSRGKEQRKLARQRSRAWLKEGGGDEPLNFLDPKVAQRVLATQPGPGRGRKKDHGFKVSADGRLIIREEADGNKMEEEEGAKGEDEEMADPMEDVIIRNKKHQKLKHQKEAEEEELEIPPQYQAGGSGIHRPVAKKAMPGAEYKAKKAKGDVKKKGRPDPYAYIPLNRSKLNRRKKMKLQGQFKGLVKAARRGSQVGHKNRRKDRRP
UniProt P51148, sequence (P51148 whole entry, looked up): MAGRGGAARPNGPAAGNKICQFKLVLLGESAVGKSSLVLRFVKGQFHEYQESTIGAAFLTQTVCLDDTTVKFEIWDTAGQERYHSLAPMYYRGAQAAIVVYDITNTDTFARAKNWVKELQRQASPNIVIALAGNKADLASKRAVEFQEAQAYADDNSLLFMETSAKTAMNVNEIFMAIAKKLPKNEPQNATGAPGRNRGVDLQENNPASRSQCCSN
UniProt Q9NRX5, sequence (Q9NRX5 whole entry, looked up): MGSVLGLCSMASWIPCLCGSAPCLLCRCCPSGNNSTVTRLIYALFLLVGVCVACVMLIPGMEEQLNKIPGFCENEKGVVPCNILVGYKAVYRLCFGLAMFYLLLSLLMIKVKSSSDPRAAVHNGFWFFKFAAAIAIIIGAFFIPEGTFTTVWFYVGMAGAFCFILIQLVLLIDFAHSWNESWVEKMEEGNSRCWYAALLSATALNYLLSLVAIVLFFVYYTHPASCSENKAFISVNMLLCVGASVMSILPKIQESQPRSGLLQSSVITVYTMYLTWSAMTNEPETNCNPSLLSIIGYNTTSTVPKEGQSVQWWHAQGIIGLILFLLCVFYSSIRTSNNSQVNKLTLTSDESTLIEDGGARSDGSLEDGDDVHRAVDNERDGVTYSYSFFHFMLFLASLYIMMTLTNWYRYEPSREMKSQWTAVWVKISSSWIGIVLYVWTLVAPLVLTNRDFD
UniProt Q8IZV5, sequence (Q8IZV5 whole entry, looked up): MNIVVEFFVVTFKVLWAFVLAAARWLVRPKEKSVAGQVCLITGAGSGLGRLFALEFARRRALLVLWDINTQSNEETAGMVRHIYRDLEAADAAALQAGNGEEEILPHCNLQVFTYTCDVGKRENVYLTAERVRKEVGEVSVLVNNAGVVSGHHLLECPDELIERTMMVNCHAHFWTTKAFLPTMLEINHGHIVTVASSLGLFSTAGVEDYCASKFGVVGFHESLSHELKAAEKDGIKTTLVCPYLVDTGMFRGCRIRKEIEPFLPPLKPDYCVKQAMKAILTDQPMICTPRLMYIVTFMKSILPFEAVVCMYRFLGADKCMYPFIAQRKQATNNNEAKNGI
UniProt O95059, sequence (O95059 whole entry, looked up): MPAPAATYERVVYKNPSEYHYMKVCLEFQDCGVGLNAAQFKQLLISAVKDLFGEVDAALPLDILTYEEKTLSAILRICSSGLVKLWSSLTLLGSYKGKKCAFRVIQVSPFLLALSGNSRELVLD
UniProt Q15382, sequence (Q15382 whole entry, looked up): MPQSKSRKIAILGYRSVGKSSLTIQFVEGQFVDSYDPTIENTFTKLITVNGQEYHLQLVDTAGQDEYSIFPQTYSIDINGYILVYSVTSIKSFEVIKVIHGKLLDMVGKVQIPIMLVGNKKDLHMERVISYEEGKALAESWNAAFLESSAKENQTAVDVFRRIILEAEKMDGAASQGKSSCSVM

Target | log2 fold change [1] | log2 fold change [2] | log2 fold change [3] | log2 fold change [4] | log2 fold change [5] | log2 fold change [6] | log2 fold change [7] | log2 fold change [8] | log2 fold change [9] | log2 fold change [10]
RUFY1 (UniProt Q96T51) | -0.019 | -0.002 | 0.101 | 0.034 | -0.092 | -0.182 | 0.011 | 0.083 | -0.003 | -0.014
RPS16 (UniProt P62249) | -0.137 | 0.036 | 0.054 | 0.032 | 0.011 | -0.02 | 0.035 | 0.102 | 0.057 | -0.6 (active)
SERINC1 (UniProt Q9NRX5) | 0 | 0.023 | 0 | -0.106 | -0.235 | -0.568 (active) | 0.095 | -0.022 | 0.038 | 0
RELA (UniProt Q04206) | -0.011 | -0.002 | 0.022 | 0.025 | 0 | -0.018 | 0.031 | 0.003 | -0.022 | -0.054
SLC1A5 (UniProt Q15758) | 0.035 | 0.028 | 0.013 | 0.046 | -0.002 | 0.23 | -0.052 | -0.034 | -0.012 | -0.014
RCN3 (UniProt Q96D15) | 0.131 | 0.075 | -0.048 | -0.013 | 0.013 | 0.047 | 0.026 | -0.035 | 0.05 | -0.031
RDH10 (UniProt Q8IZV5) | 0.076 | 0.159 | -0.07 | 0.008 | 0.075 | 0.069 | -0.043 | -0.018 | 0.007 | 0.007
RHEB (UniProt Q15382) | 0.006 | -0.016 | -0.04 | -0.112 | -0.01 | 0.027 | -0.055 | -0.035 | -0.014 | 0.093
RPS14 (UniProt P62263) | -0.178 | 0.03 | 0.079 | 0.135 | -0.014 | -0.016 | 0.003 | -0.013 | 0.035 | -0.586 (active)
RAB5C isoform 2 (UniProt P51148) | 0.015 | 0.017 | 0.039 | 0.027 | -0.012 | 0.064 | -0.042 | -0.028 | 0.028 | -0.032
RPS3A (UniProt P61247) | -0.133 | 0.028 | 0.072 | 0.053 | 0.069 | -0.071 | 0.059 | 0.108 | 0.03 | -0.565 (active)
RPP14 (UniProt O95059) | -0.035 | 0.073 | -0.021 | 0.009 | 0.051 | -0.021 | 0 | 0.021 | 0.041 | -0.04
SAAL1 (UniProt Q96ER3) | 0.019 | -0.035 | 0.578 (active) | -0.033 | -0.112 | 0.012 | 0.032 | 0.073 | 0.026 | 0.239 (active)
SDHAF2 (UniProt Q9NX18) | 0.013 | -0.004 | 0.124 | -0.044 | -0.011 | -0.042 | 0.084 | -0.014 | 0.015 | -0.01
RRP12 (UniProt Q5JTH9) | -0.018 | -0.1 | 0.201 | 0.331 | 0.006 | 0.272 | 0.243 | 0.315 | -0.051 | -0.107
